An excerpt weighted towards active compounds, which were near 3.8% of everything screened.
ATXN2 expr inh: reduces ATXN2 reporter expression in HEK-293 cells; Potency, µM (highest dose often 57 µM), for the others: at the top dose activity change, negative = inhibition, hits mostly inhibitors; 360,000 compounds, 0.72% hits; HEK-293 ATXN2-luciferase reporter, luminescence, 24 h; also: % is scaled to controls: 0 for no effect and ±100 for the full control effect; nearly all actives have a fitted effect of over 55% in size
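qHTS (up to 57 uM final) was run with 24 h compound exposure of reporter cells at 37 °C. Each well was multiplexed: SteadyGlo luminescence measured ATXN2-luciferase expression after a fluorogenic Gly-Phe-AFC viability readout (25 uM final).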
S2 tox: viability counter-screen for ATXN expression inhibitors. S2 cells (HEK-293 line with an ATXN2-luciferase reporter) viability, CellTiter-Fluor protease fluorescence, 24 h. Potency, µM (top dose mostly 56.7 µM), most hits filed as cytotoxic. 400,000 compounds, 0.49% hits. AID 651635; also: nearly all actives have a fitted effect of over 40% in size
HT1080-NT tox: kills 2HG-producing HT-1080-NT fibrosarcoma cells | HT-1080-NT fibrosarcoma viability, CellTiter-Glo ATP luminescence, 48 h | Potency, µM (highest dose often 46.1 µM), without a hit: at the top dose activity, negative = less viability, actives largely listed as cytotoxic | 360,000 compounds, 1.6% hits | AID 686970;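 also: NT is the 2HG producing partner of a matched IDH1 knockdown line; 0% = DMSO-treated cells and -100% = media-only wells without cells; nearly all actives have a fitted effect of over 55% in size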
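Fibrosarcoma NT cells, 750 per well in 5% FBS RPMI, were exposed to compound for 48 hours. Viability: CellTiter-Glo luminescence.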
HT1080 IDH1KD tx: toxicity to HT-1080 IDH1 knockdown cells (counter line); Potency, µM (titrated, usually from 46.1 µM), inactives show top-dose activity, negative = toxicity, actives largely listed as cytotoxic; AID 686971; 360,000 compounds, 2% hits; HT-1080 IDH1 knockdown viability, ATP luminescence, 48 h;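 also: 0% = DMSO wells and -100% = cell-free medium wells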
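Using the IDH1-knockdown HT-1080 line run in the same batch and compound series as the NT line, viability after 48 h at 37 °C was determined by CellTiter-Glo luminescence and expressed as % activity.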
HepG2 viability: HepG2 cytotoxicity, counter-screen for TGF-b inhibitors; HepG2 CAGA-GFP viability, ATP luminescence, 18 h; Potency, µM (series often up to 46.1 µM), for the others: at the top dose activity change, negative = cytotoxicity, most hits filed as cytotoxic; 410,000 compounds, 0.76% hits; AID 588856
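CellTiter-Glo luminescence gave cytotoxicity after 18 hours at 37 degrees C. The cells were HepG2 CAGA-GFP in 1% FBS DMEM, stimulated with 500 pg/mL TGF-beta after compound addition. %Activity was normalised to no-cell wells (complete cell-killing) and DMSO (no toxicity), and curves were fitted and classified.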
TGFb inhibitor: inhibitors of TGF-b signaling; HepG2 CAGA-GFP TGF-b/SMAD3 reporter, GFP fluorescence, 18 h; TGF-beta stimulated, 500 pg/mL final; Potency, µM (series often up to 46.1 µM), for inactives: top-dose activity, negative = inhibition, usual class: inhibitors; 410,000 compounds, 1.2% hits; AID 588855; also: % is scaled to controls: 0 for no effect and ±100 for the full control effect; nearly all actives have a fitted effect of over 65% in size
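HEPG2 CAGA-GFP cells (1000/well, DMEM with 1% FBS) were pre-incubated 2 h at 37 degrees C, given compound by pin tool, then stimulated with TGF-beta at 500 pg/mL final for 18 h before per-cell GFP fluorescence imaging.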
Active calls of the source: *; i = inactive; ? = inconclusive; nt = no result shown. Calls follow the shape of the dose curve; as a rule, active = well fitted curve in the direction sought with a large enough effect; inconclusive = small, poorly fitted or top-dose-only effect, or another doubt; inactive = no such curve, though single readings can be large; an effect the other way counts as inactive or inconclusive. Potency is read from the fitted curve at half-maximal effect.

SMILES	ATXN2 expr inh	S2 tox	HT1080-NT tox	HT1080 IDH1KD tx	HepG2 viability	TGFb inhibitor
O=C1C=C(O)c2c(O)cc(O)c(O)c2C1=O	-26%	?	-24%	-21%	-13%	?
O=c1c2ccccc2oc2cc(-c3ccc4[nH]ccc4c3)ccc12	75%	?	?	3.7µM*	-39%	?
CCOC(=O)c1c(-c2ccccc2)csc1NC(=O)CCN1C(=O)c2ccccc2C1=O	3%	i	12%	8%	-4%	-7%
CCOC(=O)c1ccc(N2C(=O)c3n[nH]c(-c4cccs4)c3C2c2ccc(C(C)C)cc2)cc1 (stereo not drawn)	5%	i	nt	nt	1%	?
CCOc1ccc(-c2nn3c(-c4cc(-c5ccccc5)n[nH]4)nnc3s2)cc1	nt	nt	nt	nt	-13%	-8%
CCc1ccc(NC(=O)C(=O)NCCc2sc(-c3ccc(C)cc3)nc2C)cc1	3%	i	nt	nt	3%	4%
NC(=S)N=Nc1c(O)n(Cc2ccc(Br)cc2)c2ccccc12	?	?	?	3.7µM*	-52%	?
CCCOc1ccc2c(c1)C(=NN=C(N)N)c1cc(OCCC)ccc1-2	20µM*	25µM*	?	?	-104%	?
CC(=O)Nc1ccc(NC(=O)CCc2nc3sc4c(c3c(=O)[nH]2)CCCC4)cc1	3%	i	-14%	1%	3%	1%
CCc1cccc(NC(=O)c2ccc(CNS(=O)(=O)c3ccc4c(c3)C(C)(C)C(=O)N4C)cc2)c1	nt	nt	nt	nt	-35%	?
Cc1ccc(NC2=C/C(=N/S(=O)(=O)c3cccs3)c3ccccc3C2=O)cc1C	8%	i	-1%	0%	-15%	-16%
CCC(=O)N1CCc2cc(Br)cc(S(=O)(=O)CCC(=O)Nc3cccc(Cl)c3)c21	7%	i	nt	nt	1%	-9%
O=C(CCl)Nc1cn(-c2ccccc2)nc1-c1ccc(F)cc1	?	?	8.2µM*	4.6µM*	-90%	?
Cc1cccc2cc3c(nc12)SC(=NCC1CCCO1)N(Cc1ccco1)C3 (stereo not drawn)	-19%	i	5.8µM*	10µM*	-83%	?
CCCOc1ccc(C2c3c(-c4ccccc4O)n[nH]c3C(=O)N2CCc2ccccc2)cc1OCC (stereo not drawn)	nt	nt	nt	nt	11µM*	11µM*
Brc1ccc(C2C=Cc3ccccc32)cc1 (stereo not drawn)	nt	nt	nt	nt	3%	0%
CCOC(=O)c1c(-c2ccccc2)oc2ccc(OCC(O)CN(C)C)cc12 (stereo not drawn)	-36%	?	26µM*	15µM*	18µM*	14µM*
NS(=O)(=O)c1cccc(NC(=O)CSc2nc3nc(-c4cccs4)cc(C(F)(F)F)c3c(=O)[nH]2)c1	-5%	i	-22%	-18%	-10%	4%
Cc1cc2[nH]c3c(c[n+](C)c4ccccc34)c2cc1C	?	nt	?	21µM*	10µM*	?
N#CC(=Cc1ccc(-c2ccccc2)cc1)C(=O)c1ccccc1	9%	i	0%	-9%	-40%	-28%
Cn1c(=O)c2cc(C(=O)NCCCN3CCN(c4ccccc4F)CC3)sc2c2ccccc21	nt	nt	nt	nt	-3%	?
Cc1cc(C)cc(NC(=O)C(NS(=O)(=O)c2cccc3nsnc23)c2ccccc2)c1 (stereo not drawn)	-11%	i	nt	nt	-4%	-26%
O=C(NCc1ccccn1)c1cnn(-c2nccc(-c3ccccc3F)n2)c1C1CC1	nt	i	nt	nt	nt	nt
CON=C(C(=O)N[C@@H]1C(=O)N2C(C(=O)O)=C(Cn3ccc(=N)n3CCO)CS[C@H]12)c1csc(N)n1	2%	nt	nt	nt	nt	nt
Cc1cc(N/N=C/c2ccccc2O)c2ccccc2n1	16µM*	?	0%	-11%	-39%	?
SMILES	ATXN2 expr inh	S2 tox	HT1080-NT tox	HT1080 IDH1KD tx	HepG2 viability	TGFb inhibitor
CN(C(=O)c1cnn(-c2nccc(-c3ccccc3C(F)(F)F)n2)c1C1CC1)C1CCOC1 (stereo not drawn)	nt	i	nt	nt	nt	nt
O=C(c1n[nH]c2c1CCCC2)N1CCOc2ccc(C(O)C3CCCCC3)cc2C1 (stereo not drawn)	nt	i	nt	nt	nt	nt
O=C1/C(=C/c2ccc(N3CCOCC3)o2)SC(=Nc2ccccc2)N1CCc1c[nH]c2ccccc12	18µM*	?	7.3µM*	4.1µM*	13µM*	-1%
Clc1ccc(C(c2ccccc2)c2c[nH]c3ccccc23)s1 (stereo not drawn)	?	nt	nt	nt	-109%	?
COc1cc(=O)n2c(c1C(=O)NCc1ccc3c(c1)OCO3)CCN(C(=O)c1cccc(F)c1)CC2	nt	i	nt	nt	nt	nt
CN1CCCC(CC2Oc3ccccc3Sc3ccccc32)C1 (stereo not drawn)	?	?	15µM*	21µM*	-50%	?
CCn1c(COc2ccccc2C)nnc1SCC(=O)N1CCN(c2ccccc2)CC1	14µM*	?	?	-22%	-20%	?
CC1(C)CC(=O)C2=C(C1)OC(N)=C(C#N)C2c1cn(-c2ccccc2)nc1-c1ccccc1 (stereo not drawn)	26%	i	15µM*	?	-35%	?
O=c1[nH]c2cc3ccccc3cc2nc1-c1nnnn1C1CCCC1	-23%	?	?	16µM*	nt	nt
CCN(CC)C(=O)Nc1ccc(OCC(O)CNC(C)(C)C)c(C(C)=O)c1 (stereo not drawn)	5%	i	nt	nt	nt	nt
C[C@H](CO)N1C[C@H](C)[C@@H](CN(C)Cc2ccccc2)Oc2c(NC(=O)c3ccncc3)cccc2C1=O	-17%	i	4%	6%	-27%	-14%
CC(=O)Nc1ccc(-c2ccnc3c2CC(C(=O)Nc2cccnc2)O3)cc1 (stereo not drawn)	-2%	i	13µM*	13µM*	-1%	22%
COC(=O)C1=C(C(=O)OC)[C@@H]2N(Cc3ccccc3)c3ccccc3[C@@]23C[C@@H](C(=O)OC)N(C(C)=O)C3=N1	-10%	?	3%	7%	-15%	-11%
O=C(NCCc1ccccc1)c1ccc2c(c1)CCN2S(=O)(=O)c1ccccc1	14%	i	nt	nt	-2%	13%
O=C(N/N=C/c1ccc(Cl)cc1)c1n[nH]c2c1CCCC2	-17%	?	0.41µM*	0.52µM*	20%	?
O=C(Nc1ccc([N+](=O)[O-])cc1)Nc1ccc([N+](=O)[O-])cc1	-12%	i	nt	nt	nt	nt
COc1ccc(-n2nnnc2S(=O)(=O)CC(=O)N2CCCCC2)cc1	13µM*	10µM*	21µM*	21µM*	13µM*	?
Cc1cc(/C=C/c2c(C)cnc3ccccc23)ccc1N(C)C	nt	nt	nt	nt	-66%	?
CCCn1c(=O)n(C)c(=O)c2c(SCC(=O)Nc3cc(C)on3)nc(C(C)(C)C)nc21	-27%	?	-24%	-21%	-89%	18µM*

Screening data deposited in PubChem by National Center for Advancing Translational Sciences (NCATS).
